The list is not random: actives were taken first. Their share in the collection is about 3.2%.
HEK293 cAMP ctrl: qHTS Assay for Agonists of the Thyroid Stimulating Hormone Receptor: Activators of Intracellular cAMP Concentrations in Parental HEK 293. parental HEK293 CNG cAMP sensor, membrane potential fluorescence. Potency, µM (series often up to 57.1 µM), for inactives: at the highest dose activation, most hits filed as activators. 2.5% of 73,000 active; also: potency is read from the fitted curve at half-maximal effect; % of control where 0% means no effect; nearly all actives have a fitted effect of over 55% in size
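Parental HEK 293 cells stably expressing a cAMP-gated CNG channel were loaded with membrane potential dye containing 100 uM RO 20-1724 for 60 min. Compound added for 30 min; depolarization read as fluorescence intensity at 590 nm.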
BRCT inh red: qHTS Assay for Inhibitors of BRCT-Phosphoprotein Interaction (Red Fluorophore). Potency, µM (top dose mostly 76.9 µM), for inactives: top-dose activity change, negative = inhibition, most hits filed as inhibitors. BRCT-phosphopeptide binding, red fluorescence polarization. 0.03% of 75,000 active. AID 892, 2007. Breast cancer type 1 susceptibility protein (Homo sapiens), P38398; also: % is scaled to controls: 0 for no effect and ±100 for the full control effect
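Fluorescence polarization: 100 nM His-tagged BRCA1 BRCT with 100 nM TAMRA-labelled phospho-BACH1 decapeptide, phosphate buffer pH 7.3 with 150 mM NaCl, DTT, 0.01% Tween 20; 12 min RT. Binding inhibition seen as FP decrease.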
TSHR agonist: qHTS Assay for Agonists of the Thyroid Stimulating Hormone Receptor | Potency, µM (highest dose often 57.1 µM), for the others: at the highest dose activation, most hits filed as activators | HEK293-CNG-TSHR cells (CNG channel as cAMP sensor), membrane potential dye, cAMP | 0.48% of 73,000 active | AID 926, 2007; active = well fitted activation curve with a large enough effect in the main read-out, with a control signal flat, not every such curve was filed as active; inconclusive = small, poorly fitted or top-dose-only effect, or a change in a side signal; inactive = no such curve, though single readings can be large or run the other way; % of control where 0% means no effect;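 also: the control signal comes from parental cells without the receptor; potency is read from the fitted curve at half-maximal effect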
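HEK 293 cells stably expressing TSHR and a modified CNG channel, with CNG-only parental cells as counterscreen, were preloaded 60 min at room temperature with membrane potential dye containing 100 uM RO 20-1724. Compound exposure was 30 min, and depolarization was read as fluorescence at 590 nm.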
Pol III holo inh: qHTS Assay for Inhibitors of DNA Polymerase III Holoenzyme System. AID 603, 2007. 0.25% of 71,000 active. reconstituted DNA polymerase III holoenzyme replication, biochemical. Potency, µM (top dose mostly 57.1 µM), without a hit: top-dose activity change, negative = inhibition; also: potency is read from the fitted curve at half-maximal effect; % is scaled to controls: 0 for no effect and ±100 for the full control effect
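Reconstituted *E. coli* holoenzyme (0.35 nM Pol III, 1 nM beta, 154 nM SSB, 2 nM primase) was preincubated with compound for 15 min at RT. Synthesis on 1.4 nM ssM13Gori ran 35 min, then was stopped with PicoGreen/EDTA and read as dsDNA fluorescence.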
BRCT inh green: qHTS Assay for Inhibitors of BRCT-Phosphoprotein Interaction (Green Fluorophore) | Potency, µM (top dose mostly 76.9 µM), for the others: top-dose activity change, negative = inhibition, actives largely listed as inhibitors | 0.05% of 75,000 active | BRCA1 BRCT-phosphopeptide binding, green fluorescence polarization | AID 875, 2007;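 also: potency is read from the fitted curve at half-maximal effect; plate controls were peptide without protein for full effect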
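Compounds were incubated for 12 min at room temperature with a complex of 100 nM fluorescein-tagged pBACH1 decapeptide and 250 nM His-tagged BRCT protein. Buffer was phosphate pH 7.3 with EDTA, DTT and Tween 20. Disruption of binding lowers the polarization signal.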
YjeE inh: qHTS Assay for Inhibitors of YjeE | tRNA threonylcarbamoyladenosine biosynthesis protein TsaE (Escherichia coli (strain … | 0.05% of 71,000 active | Potency, µM | purified YjeE enzyme, qHTS inhibition assay
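Fluorescence polarization of a BODIPY Texas Red–ADP probe (2 uM) bound to purified YjeE (10 uM) was read after 15 min room-temperature incubation with compounds. Loss of polarization marks inhibitors; ADP serves as titrated control.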
* marks the source's active call; other numbers are inactive results; i = inactive; ? = inconclusive; . = no result given; [ ] = dose if it differs, or a comment. Unless noted, calls follow the shape of the dose curve; as a rule, active = well fitted curve in the direction sought with a large enough effect; inconclusive = small, poorly fitted or top-dose-only effect, or another doubt; inactive = no such curve, though single readings can be large; an effect the other way counts as inactive or inconclusive.

SMILES	HEK293 cAMP ctrl	BRCT inh red	TSHR agonist	Pol III holo inh	BRCT inh green	YjeE inh
Brc1ccc(CSc2nnc(-c3cnccn3)n2Cc2ccco2)cc1	20µM*	-3%	?	-4%	-2%	i
CCn1c(COc2cccc(OC)c2)nnc1SCC(=O)Nc1ccccc1C(=O)OC	16µM*	0%	?	-5%	-3%	i
Cc1ccc2c(c1)cc(CN(Cc1cccs1)C(=O)c1ccco1)c1nnnn12	16µM*	0%	?	-5%	1%	i
O=C1C2C3C=CC(C2C(=O)N1CN1CCOCC1)C1C2C(=O)N(CN4CCOCC4)C(=O)C2C31 (configuration not stated)	12%[11.4 µM]	-3%[15.4 µM]	0%[11.4 µM]	-5%[11.4 µM]	-4%[15.4 µM]	i
O=c1[nH]c(=O)c2nc(Br)n(C3OC(CO)C(O)C3O)c2[nH]1 (configuration not stated)	.	1%	.	.	-2%	.
COc1cccc(NC(=O)c2ccccc2-c2nc(-c3cccc(C)c3)no2)c1	16µM*	0%	?	-8%	-2%	i
COc1ccc(NS(=O)(=O)c2ccc(I)cc2)cc1N1CCN(C)CC1	11%	1%	1%	-4%	3%	i
Cc1cccc(CNc2ccnc(-c3ccccc3Cl)n2)c1	18%	1%	22%	0%	-3%	i
COc1ccc(S(=O)(=O)Cc2ccc(C(=O)N3CCN(c4ccc(Cl)cc4)CC3)o2)cc1	18%	0%	20µM*	6%	0%	i
CCC(C(=O)Nc1cc(C)nn1-c1nc(C)cc(C)n1)c1ccccc1 (configuration not stated)	16µM*	1%	?	1%	0%	i
N#Cc1nc(COc2ccc(Br)cc2)oc1N1CCCCCC1	25µM*	0%	?	2%	-3%	i
CCn1c(CSc2nc3ccccc3s2)nc2ccccc21	4µM*	-1%	?	2%[11.4 µM]	3%	i
CN(C)c1ncnc2ccc(-c3ccc4c(c3)OCO4)cc12	25µM*	0%	?	-11%	-4%	i
COC(=O)c1ccc(CSc2nnc(SCc3ccc(C(=O)OC)o3)s2)o1	?	-2%	?	-2%	1%	i
CCSc1nc2c(c(=O)n(C)c(=O)n2C)n1Cc1ccc(Cl)cc1	?	0%	?	2%	1%	i
CCCn1c(SCC(=O)Nc2nc3c(s2)CCCC3)nc2c1c(=O)n(C)c(=O)n2C	16µM*	-2%	?	-1%	0%	i
Nc1nc2c(nc(Sc3ccc(Cl)cc3)n2C2OC(CO)C(O)C2O)c(=O)[nH]1 (configuration not stated)	.	1%	.	.	-1%	.
Cc1ccc(Cl)cc1N1CCN(C(c2ccc(C#N)cc2)c2nnnn2C2CCCC2)CC1 (configuration not stated)	1.3µM*	0%	?	-2%	-2%	i
Cc1nc2ccccc2c(=O)n1/N=C/c1ccc(N(C)C)cc1	1%	0%	0%	0%	-2%	i
Cc1ccc(-c2noc(CCC(=O)NC3CCCc4ccccc43)n2)cc1 (configuration not stated)	32µM*	0%	?	-3%	0%	i
CNC(=O)Oc1ccc2c(c1)[C@@]1(C)CCN(C)C1N2C (some centres not stated)	.	1%	.	.	-2%	.
CCOC(=O)c1nnn(-c2nonc2N)c1COc1ccccc1	13µM*	-3%	?	-8%	1%	i
Cc1cc(-c2nnco2)c(C)n1-c1ccc(F)cc1	16µM*	1%	?	0%	-1%	i
CCn1c(CC(=O)Nc2ccccc2)nnc1SCC(=O)Nc1ccccc1C(=O)OC	4%	0%	6%	-2%	2%	i
CCN(CC)S(=O)(=O)c1ccc(NC2CCCc3ccccc32)nc1 (configuration not stated)	25µM*	2%	?	0%	1%	i
